Screening data as filed in PubChem BioAssay.
MEKK2 WT-MEK5: modulators of MEK5 binding to wildtype MEKK2, primary screen, biochemical, multiplex bead flow cytometry, Alexa488-MEK5. Alexa488-MEK5 binding to MEKK2 WT; actives lie on both sides. Mitogen-activated protein kinase kinase kinase 2 (Homo sapiens), Q9Y2U5. binding response (% of control), % at 10 µM. 290,000 compounds, 1.1% hits; in the data active = binding response below about 67% or above about 130%
GRK2 inh: compounds blocking aptamer binding on GRK2 – biochemical, human GRK2, bead flow cytometry, HTS, primary screen. FAM-aptamer displacement from GRK2. inhibition of aptamer binding, % at 10 µM. 330,000 compounds, 0.59% hits. AID 488847, 2010;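 active = inhibition of aptamer binding above 40%, roughly 3 SD of noise, on plates passing a quality check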;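 note: median bead fluorescence of bound FAM aptamer so fluorescent compounds give negative values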
Beta2AR agonist: beta2AR agonists driving receptor internalization, primary screen, cell-based, FAP fluorogen, flow cytometry. response, % (test concentration not listed). Beta-2 adrenergic receptor (Homo sapiens), P07550. Am2.2-beta2AR cells. 340,000 compounds, 0.43% hits. AID 504454, 2011;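 active = response above a set limit, near 3 SD of response in nonfluorescent compounds, cut at about 42% in these data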
Target sequence (P07550 whole entry, looked up): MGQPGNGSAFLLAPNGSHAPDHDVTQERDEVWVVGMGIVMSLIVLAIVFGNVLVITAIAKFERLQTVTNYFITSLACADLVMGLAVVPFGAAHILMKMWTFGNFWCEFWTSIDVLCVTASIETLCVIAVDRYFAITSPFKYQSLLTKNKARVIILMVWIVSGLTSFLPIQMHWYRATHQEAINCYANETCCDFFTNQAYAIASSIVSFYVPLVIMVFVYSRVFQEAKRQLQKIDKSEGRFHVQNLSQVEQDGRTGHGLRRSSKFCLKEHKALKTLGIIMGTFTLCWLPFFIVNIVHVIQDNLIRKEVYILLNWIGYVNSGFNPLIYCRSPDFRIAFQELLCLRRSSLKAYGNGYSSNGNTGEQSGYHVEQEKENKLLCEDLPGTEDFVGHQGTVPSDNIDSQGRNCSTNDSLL
MEKK3 PB1 HTS: modulators of MEKK3-MEK5 PB1 binding, primary screen, biochemical, wildtype MEKK3, multiplex bead flow cytometry, Alexa488-MEK5 | bead-based flow cytometry, Alexa488-MEK5 binding to MEKK3; actives lie on both sides; 0 = blocked by unlabeled MEK5, 100 = vehicle | Mitogen-activated protein kinase kinase kinase 3 (Homo sapiens), Q99759 | 290,000 compounds, 1.4% hits | binding response (% of control), % at 10 µM;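 active = binding response more than 3 SD above or below the average of its plate-row segment, actives on both sides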;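 note: Alexa488 bead fluorescence after subtracting the streptavidin-only scavenger bead signal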
MEKK2mut PB1 HTS: MEK5 binding signal on mutant MEKK2 PB1, primary screen, biochemical, multiplex bead flow cytometry, Alexa488-MEK5; Alexa488-MEK5 binding to MEKK2 mutant; 290,000 compounds, 0.35% hits; percent response, % at 10 µM; in the data active = percent response above about 24%, passing the limit was not always enough
GRK2 CP1: GRK2 aptamer-displacing inhibitors, retest, confirmation, biochemical, cherry pick 1, bead flow cytometry; shares compounds with GRK2 inh; bead-bound GRK2, FAM-aptamer displacement; aptamer displacement, % at 10 µM; 2,000 compounds, 4% hits;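 active = aptamer displacement above 40%, near three times the noise of non-fluorescent compounds, on plates passing quality checks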;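 note: negative values mostly reflect intrinsic compound fluorescence rather than true enhancement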
Aptamer quench 1: fluorescent aptamer quenching in GRK2 counter-screen dose response; shares compounds with GRK2 inh; Fluorescent RNA aptamer beads, flow cytometry; hits give high values; fluorescence change (kMESF span), kMESF (test concentration not listed); 110 tested, under 10 active;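 active = compounds whose bead fluorescence drops by more than 37 kMESF across the dose range, marking them as dye quenchers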
FAM quench CP1: aptamer fluorescence quenching in GRK2 counter-screen | 2,000 tested, under 10 active | fluorescence response (% of DMSO), % at 10 µM | shares compounds with GRK2 inh | Carboxyfluorescein RNA aptamer on beads, flow cytometry quenching; hits give low values;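 active = compounds that quench the bead-bound fluorescent RNA probe, cutting fluorescence to under half of the solvent control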;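 note: counterscreen run without GRK2 so only probe quenching by compound is measured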
GRK2 CP2: GRK2 aptamer-displacing inhibitors, hit retest, confirmation, biochemical, cherry pick 2, bead flow cytometry; shares compounds with GRK2 inh; bead-bound GRK2, FAM-aptamer displacement; inhibition of aptamer binding, % at 10 µM; 360 tested, under 10 active; AID 504782, 2011;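 active = inhibition of aptamer binding above 40%, about triple the noise seen with nonglowing compounds, on plates passing quality control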;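 note: negative values mostly come from compounds that fluoresce themselves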
FAM quench SP: aptamer fluorescence quenching in GRK2 counter-screen; shares compounds with GRK2 inh; carboxyfluorescein RNA aptamer beads, flow cytometry quenching; hits give low values; fluorescence response vs DMSO, % at 10 µM; 360 tested, under 10 active;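 active = response vs DMSO under 50%, meaning signal dropped by over half, treated as fluorescence quencher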;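 note: labelled aptamer on streptavidin beads without GRK2 as a quench counter-screen; 100% = bead fluorescence of DMSO wells and lower means quenching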
An asterisk follows results filed as active. The list is not random: actives were taken first. Their share in the collection is about 2.9%.

Results for O=C(CCS(=O)(=O)c1ccccc1)Nc1ccc(Cl)cn1 ?
MEKK2 WT-MEK5: 105; GRK2 inh: 14; Beta2AR agonist: -1; MEKK3 PB1 HTS: 103; MEKK2mut PB1 HTS: 5; GRK2 CP1: 9; FAM quench CP1: 105

What do the screens show for `Cc1c(NC(=O)NC(C)N2C(=O)C3C4C=CC(C4)C3C2=O)c(=O)n(-c2ccccc2)n1C` (configuration not stated)?
MEKK2 WT-MEK5: 102; GRK2 inh: 81*; Beta2AR agonist: 3; MEKK3 PB1 HTS: 99; MEKK2mut PB1 HTS: 6; GRK2 CP1: 3; FAM quench CP1: 101

How did Cc1cc(C)n2nc(C(=O)OCC(=O)c3cc(C)n(C)c3C)nc2n1 do in these assays?
MEKK2 WT-MEK5: 100; GRK2 inh: 41*; Beta2AR agonist: -1; MEKK3 PB1 HTS: 102; MEKK2mut PB1 HTS: 2; GRK2 CP1: 26; FAM quench CP1: 100

Results for CCOc1ccccc1NC(=O)CCS(=O)(=O)c1ccc2c(c1)CCN2C(C)=O ?
MEKK2 WT-MEK5: 104; GRK2 inh: 6; Beta2AR agonist: -11; MEKK3 PB1 HTS: 104; MEKK2mut PB1 HTS: 2; GRK2 CP2: -8; FAM quench SP: 101

Results for CCN(C(=O)CN1C(=O)c2ccc([N+](=O)[O-])cc2C1=O)C1CCCCC1 ?
MEKK2 WT-MEK5: 108; GRK2 inh: 69*; Beta2AR agonist: 3; MEKK3 PB1 HTS: 104; MEKK2mut PB1 HTS: 8; GRK2 CP2: 4; FAM quench SP: 35*

What do the screens show for `CCOC(=O)c1ccc(N=CC2=C(O)CC(C)(C)CC2=O)cc1`?
MEKK2 WT-MEK5: 106; GRK2 inh: 2; Beta2AR agonist: -1; MEKK3 PB1 HTS: 105; MEKK2mut PB1 HTS: 7

What do the screens show for `O=C(N/N=C/c1ccsc1)c1ccccn1`?
MEKK2 WT-MEK5: 91; GRK2 inh: 0; Beta2AR agonist: -22; MEKK3 PB1 HTS: 99; MEKK2mut PB1 HTS: -2

How did CCC(=O)N1CCc2cc(S(=O)(=O)CCC(=O)NCc3cccs3)ccc21 do in these assays?
MEKK2 WT-MEK5: 93; GRK2 inh: 0; Beta2AR agonist: -10; MEKK3 PB1 HTS: 91; MEKK2mut PB1 HTS: -3; GRK2 CP2: 12; FAM quench SP: 99

How did O=C(O)c1cccc(N2CCCC2=O)c1 do in these assays?
MEKK2 WT-MEK5: 106; GRK2 inh: 0; Beta2AR agonist: -1; MEKK3 PB1 HTS: 112; MEKK2mut PB1 HTS: 7

How did CC1CCN(C(=O)C(Cc2ccccc2)n2cccc2)CC1 (configuration not stated) do in these assays?
MEKK2 WT-MEK5: 109; GRK2 inh: 56*; Beta2AR agonist: -6; MEKK3 PB1 HTS: 105; MEKK2mut PB1 HTS: 9; GRK2 CP1: 3; FAM quench CP1: 100

How did Cc1ccc(N(C(=O)C2CCCC2)C2C=CS(=O)(=O)C2)cc1 (configuration not stated) do in these assays?
MEKK2 WT-MEK5: 97; GRK2 inh: 0; Beta2AR agonist: 11; MEKK3 PB1 HTS: 90; MEKK2mut PB1 HTS: -1

Results for FC(F)(F)c1cc(-c2cccs2)nc2cc(-c3cccs3)nn12 ?
MEKK2 WT-MEK5: 86; GRK2 inh: 9; Beta2AR agonist: -7; MEKK3 PB1 HTS: 88; MEKK2mut PB1 HTS: -25

What do the screens show for `CN(CC(=O)Nc1ccccc1C(=O)NC1CC1)Cc1ccco1`?
GRK2 inh: 1; Beta2AR agonist: -10

Results for O=C(O)CC(C(=O)O)N1C(=O)/C(=C/c2ccc(-c3nc4ccccc4s3)o2)SC1=S (configuration not stated) ?
GRK2 inh: 44*; Beta2AR agonist: 7; GRK2 CP1: 8; FAM quench CP1: 181

What do the screens show for `CC(=O)c1cccc(NC(=O)c2cc(-c3ccc(F)cc3)on2)c1`?
MEKK2 WT-MEK5: 93; GRK2 inh: 0; Beta2AR agonist: -5; MEKK3 PB1 HTS: 92; MEKK2mut PB1 HTS: -11; GRK2 CP1: -1; FAM quench CP1: 97

How did CCN1CCN(C(=O)c2ccc3c(c2)S(=O)(=O)c2ccccc2C3=O)CC1 do in these assays?
MEKK2 WT-MEK5: 82; GRK2 inh: 11; Beta2AR agonist: 1; MEKK3 PB1 HTS: 74; MEKK2mut PB1 HTS: -13

Results for O=C(COc1ccc(/C=N/NC(=O)c2cc3ccccc3o2)cc1Cl)Nc1ccccc1 ?
MEKK2 WT-MEK5: 79; GRK2 inh: 54*; Beta2AR agonist: 8; MEKK3 PB1 HTS: 74; MEKK2mut PB1 HTS: -8; GRK2 CP1: 23; FAM quench CP1: 123

How did Cc1ccc(N2C(=O)N(CC(=O)Nc3ccc([N+](=O)[O-])cc3)C(=O)C2C)cc1 (configuration not stated) do in these assays?
MEKK2 WT-MEK5: 97; GRK2 inh: 100*; Beta2AR agonist: 21; MEKK3 PB1 HTS: 99; MEKK2mut PB1 HTS: 2; GRK2 CP2: 11; FAM quench SP: 99

What do the screens show for `CN(/N=C/c1ccc(-c2ccc([N+](=O)[O-])cc2)o1)c1ccccc1`?
MEKK2 WT-MEK5: 97; GRK2 inh: 0; Beta2AR agonist: -396; MEKK3 PB1 HTS: 100; MEKK2mut PB1 HTS: -21

How did CCN1/C(=C/C=C/c2sc3ccccc3[n+]2CC)Sc2ccccc21 do in these assays?
GRK2 inh: 100*; Beta2AR agonist: -13; GRK2 CP1: 101*; Aptamer quench 1: -1.3; FAM quench CP1: 94

How did CN1CCN(c2ccc(-c3cccc(NC(=O)COc4ccccc4)c3)nn2)CC1 do in these assays?
GRK2 inh: 0; Beta2AR agonist: 6; GRK2 CP1: -11; FAM quench CP1: 96

Results for Cc1ccc(C(=O)Nc2cccc(C(=O)NCc3ccco3)c2)cc1 ?
MEKK2 WT-MEK5: 94; GRK2 inh: 0; Beta2AR agonist: -6; MEKK3 PB1 HTS: 95; MEKK2mut PB1 HTS: -2; GRK2 CP1: 34; Aptamer quench 1: 6.2; FAM quench CP1: 103

What do the screens show for `Cc1c(N2C(=O)c3ccc4c5c(ccc(c35)C2=O)CC4)c(=O)n(-c2ccccc2)n1C`?
MEKK2 WT-MEK5: 99; GRK2 inh: 46*; Beta2AR agonist: 3; MEKK3 PB1 HTS: 97; MEKK2mut PB1 HTS: 8; GRK2 CP1: 32; FAM quench CP1: 89

Results for Cc1ccc(NC(=O)c2sc(Cl)nc2C)c(C)c1 ?
MEKK2 WT-MEK5: 93; GRK2 inh: 2; Beta2AR agonist: 7; MEKK3 PB1 HTS: 84; MEKK2mut PB1 HTS: -2
